This is a sample that favours compounds with a hit; in the whole collection about 9.4% have one here.
AMA1 RON2 block = disrupts binding of P. falciparum AMA1 to RON2. Potency, µM (doses to about 58.2 µM), for the others: top-dose activity change, negative = inhibition, hits mostly inhibitors. hit rate 0.2% among 360,000. AID 720542. AlphaScreen AMA1-biotinylated RON2 peptide binding;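 note: 0% = vehicle wells and -100% = peptide control; nearly all actives have a fitted effect of over 45% in size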
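AMA1 (3D7) with his tag at 25 nM final met compounds first, then biotinylated RON2 peptide at 25 nM; detection used donor plus acceptor beads, 10 µg/mL apiece, read by AlphaScreen after 30 min at room temperature.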
Pf growth 96h = inhibits malaria parasite growth, 96 h; AID 504834; hit rate 6.9% among 320,000; Potency, µM (doses to about 28.7 µM), without a hit: at the highest dose activity change, negative = inhibition, most hits filed as inhibitors; P. falciparum luciferase reporter growth, 96 h; note: % is set by controls: 0 for no effect and ±100 for the full control effect
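Plates of compound plus infected erythrocytes (2% hematocrit, 0.05% parasitemia final) incubate 96 hours, 37 C, 5% CO2. Detection reagent added; reduced luminescence from the parasites' luciferase reporter flags inhibition.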
Pf growth 48h = inhibits P. falciparum growth in the first generation, 48 h; P. falciparum luciferase growth in erythrocytes, 48 h; hit rate 5.9% among 310,000; Potency, µM (titrated, usually from 28.7 µM), for inactives: top-dose activity change, negative = inhibition, actives largely listed as inhibitors; AID 504832; note: % is set by controls: 0 for no effect and ±100 for the full control effect
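Luciferase-expressing P. falciparum in infected erythrocytes (2% hematocrit, 0.1% parasitemia final) in RPMI 1640/0.5% Albumax were exposed to compound for 48 hours at 37 C, 5% CO2; growth read as luminescence.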
SARS PLP yeast = blocks SARS-CoV papain-like protease in a yeast assay | S. cerevisiae expressing SARS-CoV PLpro, growth rescue | Potency, µM (series often up to 32.9 µM), for inactives: top-dose activity, positive = growth rescue, actives largely listed as activators | hit rate 0.19% among 330,000; calls by dose curve; note: 0% is about no effect; nearly all actives have a fitted effect of over 55% in size
Starred values were filed as active, the others as inactive; ? = inconclusive; . = no result given; [ ] = another dose, or the depositor's remark. Unless noted, calls come from the whole dose curve; as a rule, active = well fitted curve in the direction sought with a large enough effect; inconclusive = small, poorly fitted or top-dose-only effect, or another doubt; inactive = no such curve, though single readings can be large; an effect the other way counts as inactive or inconclusive. Potency is the fitted concentration of half-maximal effect.

SMILES	AMA1 RON2 block	Pf growth 96h	Pf growth 48h	SARS PLP yeast
O=C(NCc1nnc(SCC(=O)N2CCN(c3ccccc3)CC2)o1)c1c(F)cccc1Cl	14%	10µM*	-16%	-2%
Nc1nc(SCC(=O)c2cc3ccccc3o2)n[nH]1	38%	59%	0%	0%
CCc1nc2c(c(=O)c3ccccc3n2C)c(=O)n1C1CCCCCC1	0%	?	?	-19%
COc1ccccc1NC(=O)CC1Nc2ccccc2NC1=O (centres undefined)	6%	.	3.7µM*	0%
CCC(c1nnnn1-c1ccc(OC)cc1)N1CCC(n2c(=O)[nH]c3ccccc32)CC1 (centres undefined)	-2%	.	.	.
O=[N+]([O-])c1cc(CN2CCOCC2)c2cccnc2c1O	-11%	-16%	4.1µM*	0%
COc1ccc(-n2c(SCC(N)=O)nc3sc4c(c3c2=O)CCN(C)C4)cc1	-9%	2.1µM*	?	1%
Cc1cc(C)c(C#N)c(Nc2ccccc2F)n1	7%	?	-2%	15%
Cc1ccc(NC(=S)N(CCCN2CCOCC2)Cc2cccs2)c(C)c1	-18%	9.3µM*	?	8%
CCN(c1ccccc1)S(=O)(=O)c1ccc(Cl)c(NC(=O)COC(=O)c2ccc(O)cc2)c1	8%	12µM*	?	7%
CC(C)n1cc(/C=C/c2cc[n+](C)cc2)c2ccccc21	6%	?	0.52µM*	1%
CCN(CC(=O)NCc1cccs1)C(=O)c1cccc(S(=O)(=O)Nc2ccc(F)cc2)c1	3%	.	.	.
CC(=O)NCC(=O)N(c1c(C)n(C)n(-c2ccccc2)c1=O)C1(C(=O)NC2CCCC2)CCCCC1	0%	?	-4%	1%
CCC(C)(C)n1nnnc1C(C(C)C)N(Cc1ccco1)Cc1cc2cc3c(cc2[nH]c1=O)OCO3 (centres undefined)	-9%	?	?	-1%
O=C(OCc1ccc(COC(=O)c2ccc(O)cc2)cc1)c1ccc(O)cc1	-10%	?	?	0%
COc1ccc(C(C(=O)NC2CCCCC2)N(Cc2cccs2)C(=O)Cc2c[nH]c3ccccc23)cc1OC (centres undefined)	19%	?	9.3µM*	5%
Cc1nc(SCC(=O)NCc2ccc3c(c2)OCO3)c(C#N)c2c1CCCC2	-18%	?	8%	-3%
CN1CCN(C(=O)/C(=C/c2cn(S(=O)(=O)N(C)C)c3ccccc23)NC(=O)c2ccccc2)CC1	-5%	12µM*	?	0%
O=C(Cc1ccc(Cl)cc1)c1c[nH]c(C(=O)NCCCN2CCOCC2)c1	-14%	-7%	?	0%
COCCOC(=O)C1=C(C)OC(N)=C(C#N)C1c1ccc2c(c1)OCO2 (centres undefined)	-7%	.	-12%	5%
O=C(Nc1nc2ccccc2s1)Nc1ccc([N+](=O)[O-])cc1Cl	.	1µM*	?	1%
COC(=O)NNC(=O)C12CC3CC(CC(C3)C1)C2	-18%	4.1µM*	3%	-5%
CCCn1c(=O)c(C(=O)NCc2ccco2)c(O)c2ccccc21	0%	?	21%	0%
CCOc1ccccc1NC(=O)C1CCCN1C(=O)c1cccs1 (centres undefined)	-10%	-29%	11%	1%
CCOC(=O)N1CCN(S(=O)(=O)c2ccc(C(=O)N(CCCN(C)C)c3nc4ccc(CC)cc4s3)cc2)CC1	-22%	?	6.6µM*	-3%
SMILES	AMA1 RON2 block	Pf growth 96h	Pf growth 48h	SARS PLP yeast
CCN(CC)S(=O)(=O)c1ccc2oc(C(=O)NCc3ccc(F)cc3)c(C)c2c1	9%	.	8.3µM*	-2%
COc1ccc(C(=O)N/N=C/c2ccc(OC)c(COc3ccccc3)c2)cc1	22%	?	10%	1%
Clc1ccc2c(c1)C=Nc1c(NCc3ccccc3)ncnc1O2	9%	40%	?	6%
COCCCN1C(=O)c2[nH]nc(-c3ccccc3O)c2C1c1cccc(Cl)c1 (centres undefined)	67%	7.4µM*	9.3µM*	3%
O=C(CCc1ccccc1)NC(NC(=S)Nc1ccc(Br)cc1)C(Cl)(Cl)Cl (centres undefined)	5%	.	?	-2%
CC(=O)c1ccc(N2CCN(C(=O)c3cc(-c4ccc5c(c4)OCO5)nc4ccccc34)CC2)cc1	-4%	0%	6.6µM*	-2%
Cc1cc(OCC(=O)N[C@@H](Cc2ccccc2)C(=O)O)c2c3c(c(=O)oc2c1)CCCC3	1%	?	?	-1%
Cc1ccnc(N2CCC(C(=O)Nc3ccc4c(c3)CCC4)CC2)n1	-7%	-2%	-15%	5%
COC(=O)c1ccc(Nc2nnc(-c3ccc(C)c(S(=O)(=O)NCC4CCCO4)c3)c3ccccc23)cc1 (centres undefined)	9%	?	7.4µM*	22%
O=C1CC2(CCCCCC2)Oc2ccc(Cl)cc21	-5%	.	.	.
Cc1c(C)n2c(SCC(=O)Nc3cccc4ccccc34)nnc2[nH]c1=O	-3%	?	12µM*	-3%

Screening data deposited in PubChem by National Center for Advancing Translational Sciences (NCATS).
